# Measured values from publication PMC4336329 (PLoS ONE, 2015).
# About 14,000 (4.5%) of roughly 310,000 compounds showed an effect of 50% or more. Effects have a minus sign here. This is one part of a sample in which strong results are shown more often than they occur.
# Molecular target: human ether-à-go-go-related gene (hERG) potassium channel (human, UniProt Q12809)
# Experiment: primary screen, population patch clamp on CHO cells stably expressing hERG; higher = less effect of the substance
# 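Also: peak tail current of the secondary pulse compared with the same well before compound.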
# human ether-à-go-go-related gene (hERG) potassium channel, sequence (Q12809 whole entry, looked up): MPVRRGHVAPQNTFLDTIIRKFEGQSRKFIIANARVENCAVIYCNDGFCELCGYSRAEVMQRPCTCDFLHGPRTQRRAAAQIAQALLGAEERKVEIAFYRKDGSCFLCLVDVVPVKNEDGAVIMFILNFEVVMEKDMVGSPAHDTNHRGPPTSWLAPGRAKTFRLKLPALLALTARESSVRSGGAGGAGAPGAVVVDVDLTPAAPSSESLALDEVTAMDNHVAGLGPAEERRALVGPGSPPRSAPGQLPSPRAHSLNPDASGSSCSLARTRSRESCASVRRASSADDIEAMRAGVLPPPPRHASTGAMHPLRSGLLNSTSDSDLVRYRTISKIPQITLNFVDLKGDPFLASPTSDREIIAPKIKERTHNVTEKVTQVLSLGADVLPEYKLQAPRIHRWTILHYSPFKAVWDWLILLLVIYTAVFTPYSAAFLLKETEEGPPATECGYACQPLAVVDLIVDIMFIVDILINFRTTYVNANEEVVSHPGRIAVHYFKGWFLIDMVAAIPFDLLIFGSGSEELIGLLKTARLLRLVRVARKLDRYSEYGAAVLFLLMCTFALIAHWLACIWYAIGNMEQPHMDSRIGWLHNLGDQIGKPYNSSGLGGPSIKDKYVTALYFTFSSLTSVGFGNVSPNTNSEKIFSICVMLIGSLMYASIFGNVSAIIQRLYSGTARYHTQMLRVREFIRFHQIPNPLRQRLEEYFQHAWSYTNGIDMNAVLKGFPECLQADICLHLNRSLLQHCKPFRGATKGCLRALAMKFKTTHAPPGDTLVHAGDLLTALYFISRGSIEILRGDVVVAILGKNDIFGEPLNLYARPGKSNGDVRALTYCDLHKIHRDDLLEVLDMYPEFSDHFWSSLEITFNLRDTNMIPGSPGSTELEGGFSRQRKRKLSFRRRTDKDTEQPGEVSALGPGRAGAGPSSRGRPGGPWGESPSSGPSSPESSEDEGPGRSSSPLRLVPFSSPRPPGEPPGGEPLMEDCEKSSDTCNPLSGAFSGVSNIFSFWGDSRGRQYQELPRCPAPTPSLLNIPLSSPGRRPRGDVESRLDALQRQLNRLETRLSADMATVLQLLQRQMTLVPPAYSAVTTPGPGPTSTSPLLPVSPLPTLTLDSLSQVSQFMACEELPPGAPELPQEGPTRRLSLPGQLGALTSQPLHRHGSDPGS
row,Structure (SMILES),"hERG current change (%, negative = inhibition) at 10uM"
1,COc1ccc(/C=N/NC(=O)CNc2ccc(Br)cc2)c(C(=O)O)c1OC,13.9%
2,Cc1nn(-c2nc3ccccc3[nH]2)c(N)c1-c1ccccc1,0.295%
3,O=c1cc(O)c(-c2cccc(C(F)(F)F)c2)c(Cl)[nH]1,22.5%
4,Cc1cccc(CN2CCCC(C(=O)N3CCCCC3)C2)c1.O=C(O)C(=O)O (stereo not drawn),15.5%
5,COc1ccccc1/C=C/CN1CCSCC1,-3.74%
6,COc1cccc(CN2CCN(Cc3ccc4c(c3)OCCO4)CC2CCO)c1 (stereo not drawn),-7.1%
7,O=C(NCCNC(=O)c1ccccc1Br)c1ccccc1Br,8.51%
8,CN(C)CCCN(C(=O)c1cc(-c2cccs2)nc2ccccc12)c1nc2ccc(F)cc2s1.Cl,5.59%
9,CCOc1cc(/C=N/O)cc(Br)c1OCC(=O)NCc1ccccc1,1.7%
10,O=C1CCN(Cc2ccc(Cl)cc2)N1,10.8%
11,Cc1ccc(Oc2ccc(C(=O)NC3CCSC3=O)cn2)cc1 (stereo not drawn),12%
12,O=C(c1ccc(Cl)cc1)c1cc([N+](=O)[O-])ccc1N1CCOCC1,-32.4%
13,O=C(c1ccccc1)N1CCC(c2nc(-c3ccc(S(=O)(=O)N4CCOCC4)cc3)no2)CC1,-60.8%
14,COc1ccc(OC)c(C2C(C(=O)c3cc4ccccc4o3)=C(O)C(=O)N2c2cc(C)on2)c1 (stereo not drawn),2.7%
15,Cc1cc(N2CCN(C)CC2)nc2ccc(NC(=S)NCc3cccs3)cc12,-56.3%
16,Cc1cccc(OCC(=O)Nc2ccc3c(c2)nc(CCN2CCN(C)CC2)n3C)c1,-37.1%
17,COc1cc(/C=N/Nc2nc(=O)[nH]nc2C)ccc1O,4.93%
18,O=c1c2[nH]c3ccc(Br)cc3c2ncn1CCCn1ccnc1,-64.4%
19,COC(=O)c1cc(C)nc2c1C(=O)C(=O)C=C2N1CCOCC1,-2.1%
20,CCCNC(=S)Nc1ccc(Nc2ccccc2)cc1,-15%
21,C=CCN1C(=O)C(CC(=O)NCC)SC1=Nc1cc(Cl)ccc1Cl (stereo not drawn),-2.76%
22,CCOn1c(=O)c(-c2ccccc2)[n+]([O-])c2ccccc21,1.67%

row,Structure (SMILES),"hERG current change (%, negative = inhibition) at 10uM"
1,O=C(c1ccc(Br)s1)N1CCN(C/C=C/c2ccccc2)CC1,-40.6%
2,CN(c1ccccc1)c1nc(N2CCCC2)nc(-n2ccnc2)n1,-19.5%
3,CN(C)C(C(=O)NC1CCCCC1)c1ccc(Cl)cc1 (stereo not drawn),4.27%
4,O=C(NCc1ccc(F)cc1)c1ccc(CS(=O)Cc2ccccc2Cl)o1 (stereo not drawn),-37.3%
5,CC(CCN1CCN=C1Nc1ccccc1)c1ccccc1 (stereo not drawn),-33.8%
6,CCC(C)NC(=O)[C@H]1N2C(=O)c3ccccc3C2SC1(C)C (stereo partly drawn),12.8%
7,CC(=O)Nc1ccc(S(=O)(=O)N2CCC(N(C)CCC(C)C)CC2)cc1.Cl,-46.8%
8,COC(=O)c1sccc1NC(=O)CN1CCN(c2ccc(F)cc2)CC1,6.89%
9,Cc1nn(C(=O)c2cccnc2)c(C)c1C,0.855%
10,COc1ccc(S(=O)(=O)CC(=O)c2cc3cccc(C)c3oc2=O)cc1,5.51%
11,CCN(Cc1cc2ccccc2[nH]c1=O)C(=O)C1CCCCC1,-13.3%
12,Cc1ccc2oc(=O)cc(CN3CCCCC3)c2c1,15.9%
13,O=C(c1cccc([N+](=O)[O-])c1)N1CCN(S(=O)(=O)N2CCCCC2)CC1,-15.2%
14,COc1cc(OC)c2c(-c3ccccc3)cc(=O)oc2c1C(CCN1CCN(c2ccccc2)CC1)c1ccc(N(C)C)cc1 (stereo not drawn),7.89%
15,CCCCN1C(=S)NC[C@@H]1Cc1ccccc1,-11.8%
16,NC(=O)c1ccc(NC(=O)CSc2nnc(-c3ccccn3)n2N)cc1,17.1%
17,COCCN(CC1CCCN(C2Cc3ccccc3C2)C1)C(=O)CCSC (stereo not drawn),-45.8%
18,Cc1ccccc1C(=O)c1cccn1CC(=O)NCCN1CCN(c2cccc(C)c2C)CC1,-69.5%
19,Cc1ccccc1C(=O)N1CCCC(N2CCN(Cc3ccc4c(c3)OCO4)CC2)C1 (stereo not drawn),-11.7%
20,Clc1cccc(C[n+]2cc(-c3ccccc3)n3c2CCC3)c1.[Br-],-25.7%
21,COc1ccc(/C=N\Nc2ncc(F)c(N3CCOCC3)n2)cc1OC,-31.1%
22,Cc1ccc(C2C(=O)N(C3CCCC3)CC(=O)N2C2CCCCC2)cc1 (stereo not drawn),-25.4%

row,Structure (SMILES),"hERG current change (%, negative = inhibition) at 10uM"
1,CC(C)(C)c1csc(CS(=O)(=O)c2ccccn2)n1,-6.8%
2,COCCNC(=S)NC1CC2CCCC(C1)N2Cc1cccs1 (stereo not drawn),-26.7%
3,O=C(CSC1=NCCN1)Nc1ccccc1[N+](=O)[O-],11.2%
4,COc1ccc(CNC(=O)C2CCCN(Cc3nc(-c4cccc(C)c4)oc3C)C2)cc1 (stereo not drawn),-63.8%
5,Cc1ccccc1N=C1SCCN1C(=O)CN1C(=O)NC2(CCCC2)C1=O,-21.7%
6,CN(C)CC(=O)c1c(N)n(Cc2ccccc2)c(=O)n(C)c1=O,-7.58%
7,CCN(C(=O)COC(=O)CSc1ccc(C(N)=O)cc1[N+](=O)[O-])C1CCCCC1,5.86%
8,COC(=O)C1=C(c2ccc(F)cc2F)C[C@@H]2CC[C@H]1N2C(=O)NCCOc1ccccc1,-23.5%
9,COc1nc(N/N=C/c2cc3c(cc2Br)OCO3)nc(N2CCOCC2)n1,-27.8%
10,O=C(COC(=O)CSc1ccc(F)cc1)NNC(=O)c1ccc([N+](=O)[O-])cc1,-30.2%
11,CCn1c(CCNC(=O)c2cccs2)nnc1SCC(=O)Nc1nc(-c2ccccc2)cs1,-52%
12,CN1CCN(S(=O)(=O)c2ccc(NC(=O)COc3ccccc3Cl)cc2)CC1,20.1%
13,Cn1c(=O)c2c(ncn2CC(=O)OCC(=O)Nc2ccccc2Cl)n(C)c1=O,4.46%
14,COc1ccc(-n2nc(C(=O)NCC(=O)NCCCN3CCOCC3)c3ccccc3c2=O)cc1,3.4%
15,CCOC(=O)C1CCCN(C(=O)COc2ccccc2O)C1 (stereo not drawn),-1.94%
16,COC(=O)[C@H]1[C@H]2C[C@H]3c4[nH]c5ccccc5c4CCN3C[C@@H]2CC[C@@H]1O,-12.5%
17,O=C(COC(=O)c1ccc(F)cc1F)Nc1cccnc1Cl,-56.3%
18,Cc1ccc(CN2CC(C(=O)N3CCN(S(=O)(=O)c4cccc(F)c4)CC3)CC2=O)cc1 (stereo not drawn),-32.6%
19,O=C(NCCn1cccn1)c1ccc(OC2CCN(CCc3ccccc3)CC2)cc1,-41.3%
20,COc1ccc(C2=NS(=O)(=O)N(C)C(C(=O)NCc3ccc4c(c3)OCO4)=C2)cc1OC,-34.9%
21,CC(=O)c1cccc(CN2CCCC(CCC(=O)NCc3ccc(C)o3)C2)c1 (stereo not drawn),-16.2%
22,CC(C)C(NC(=O)CCNC(=O)c1ccccc1Cl)c1nc2ccccc2[nH]1 (stereo not drawn),-9.36%

row,Structure (SMILES),"hERG current change (%, negative = inhibition) at 10uM"
1,CS(=O)(=O)c1ccc(N2CCN(c3ccccn3)CC2)c([N+](=O)[O-])c1,-55%
2,CCOC(=O)Cc1csc(NC(=S)NC(=O)c2ccc([N+](=O)[O-])cc2)n1,13.8%
3,Cc1cccc(OCC(=O)Nc2cccc(C(=O)NCC(C)C)c2)c1,-17.4%
4,Cc1cc(C(=O)N/N=C/C=C/c2ccc([N+](=O)[O-])cc2)n[nH]1,-53%
5,C=CCNC(=S)N1CCC(C(=O)c2ccc(F)cc2)CC1,-44.4%
6,CCC(=O)NCc1ccc2[nH]c(C)cc2c1,37%
7,Cc1ccc(C(=O)N/C(=C\c2ccco2)C(=O)NCCN2CCCCC2)cc1C,-60.1%
8,O=C(CCCN1C(=O)/C(=C/c2cccs2)SC1=S)NNC(=O)c1ccccc1O,4.76%
9,Cc1c(C)n(C)c2ccc(C(=O)NCCCN3CCCCC3)cc12,-17.2%
10,CC(C)(CNC(=O)c1cc(-c2ccc(Cl)s2)nc2ccccc12)N1CCOCC1,-55.1%
11,O=C1c2ccccc2C(=O)c2c1cccc2N1CCN(C/C=C/c2ccccc2)CC1,-7.23%
12,O=C1CCN(CCc2ccccc2)CCN1CCOc1ccccc1,-72.8%
13,O=C(OCC1OC(n2ccc(=O)[nH]c2=O)C(Cl)C1O)c1ccccc1 (stereo not drawn),-9.37%
14,O=[N+]([O-])/C=C/c1ccc2c(ccn2Cc2ccccc2)c1,15.8%
15,CCc1nc(Nc2ccc(N3CCN(C(C)=O)CC3)cc2)c2oc3ccccc3c2n1.Cl,-43.7%
16,CCN1CCN(c2cc(C)c3cc(NC(=O)c4cncc(Br)c4)ccc3n2)CC1,-51.8%
17,CCc1nc(N2CCN(C(=O)c3ccccc3)CC2)c2c3c(sc2n1)CCCC3,-12.2%
18,N#C/C(=C/c1ccc(N2CCCCCC2)o1)c1ccc(Cl)cc1,-3.68%
19,CC(CCc1ccccc1)NC(=O)CN1CCN(c2ccc(O)cc2)CC1 (stereo not drawn),-37.1%
20,CC(C)=CCN1CCN(Cc2cn[nH]c2C2CCCCC2)CC1CCO (stereo not drawn),0.0652%
21,C1=C[C@@H]2CCN(Cc3ccccc3)Cc3cccc(c32)C1,-50.6%
